From PubChem BioAssay (EPA / NIEHS) come the findings set out here.

Calls of active or inactive are those of the source. Rule for the calls: active = hit-call score of the fitted dose curve at least 0.9, where 1 is the maximum; inactive = score below 0.9.

The assay in a line: ATG_M_32_CIS: Attagene CIS-FACTORIAL HepG2 Assay for M32 Transcription Factor (Internal Marker) (AID 2282949).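 Note: background control marker of the multiplexed CIS panel rather than a real target.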 Conditions: HepG2 Attagene cis-factorial M32 reporter, mRNA; actives raise or lower the signal. On the procedure:
ATG_CIS is a cell-based, multiplexed-readout assay that uses HepG2, a human liver cell line, with measurements taken at 24 hours after chemical dosing in a 24-well plate.ATG_M_32_CIS is one of 52 assay component(s) measured or calculated from the ATG_CIS assay. It is designed to make measurements of mRNA induction, a form of inducible reporter, as detected with fluorescence intensity signals by Reverse transcription polymerase chain reaction (RT-PCR) and Capillary electrophoresis technology.Data from the assay component ATG_M_32_CIS was analyzed into 1 assay endpoint. This assay endpoint, ATG_M_32_CIS, was analyzed with bidirectional fitting relative to DMSO as the negative control and baseline of activity. Using a type of inducible reporter, measures of mRNA for gain or loss-of-signal activity can be used to understand the background control at the transcription factor-level as they relate to the gene . Furthermore, this assay endpoint can be referred to as a secondary readout, because this assay has produced multiple assay endpoints where this one serves a background control function. To generalize the intended target to other relatable targets, this assay endpoint is annotated to the background measurement intended target family, where the subfamily is internal marker.
Human liver HepG2 cells are transiently transfected with multiple reporter transcription units (MRTUs) in 6-well plates using FuGene 6 reagent (Roche; 3 ml FuGene/1 mg DNA). The MRTU constructs are regulated by a cis-regulating element (promoter). […] A major difference between the CIS and TRANS system is that in CIS activities of endogenous TFs are measured, whereas the TRANS assay evaluates changes in activities of exogenous, chimeric NR-Gal4 proteins. […] At the end of 24 hour incubation, total RNA was isolated using TriZol reagent (Invitrogen). The isolated RNA is then reverse-transcribed using oligo(dT) primer and Mo-MLV reverse transcriptase (Invitrogen) with DNAse I (Ambion) treatment for 30 min. The one-tenth of the produced cDNA was amplified by PCR using Taq DNA polymerase (Invitrogen) and two reporter sequence-specific primers. The PCR products were fluorescently labeled by primer extension with 6-arboxyfluorescein (6-FAM) 5'-labeled reporter sequence-specific primer (2 min at 95 C, 20 s at 68 C and 10 min at 72 C) and these products were digested with 5U of HpaI (New England Biolabs) for 2h at 37 C. The fragments were purified using Qiaquick PCR columns (Qiagen), analyzed on an ABI 3130xL genetic analyzer (Applied Biosystems) with peak positions identified by using a set of X-rhodamine (ROX)-labeled MapMarker1000 molecular weight standards (BioVentures). The raw capillary electrophoresis data was processed using Attagraph software (Attagene).
`C1CCSC1`: the result was inactive. As for `CC=C(C)C=CC=C(C)C`, the entry is “inactive”; as for `CC(CC=O)CC(C)(C)C` (stereo not given), “inactive”; as for `CC(C)CCCCCOC(=O)CS`, “inactive”.

As for `NC(=O)Nc1ccccc1`, the result was inactive.

As for `C=C(C)OC(C)=O`, the result was inactive. In the case of `CC1=CCC(C(C)C)C=C1` (stereo not given) it was “inactive”. As for `O=C(Cl)c1c(Cl)c(Cl)c(C(=O)Cl)c(Cl)c1Cl`, the entry is “inactive”; as for `CCC(C)(O)CCCC(C)C` (stereo not given), “inactive”. In the case of `CCc1cccc(C)c1N(C(=O)CS(=O)(=O)O)C(C)COC` (stereo not given), the compound was called inactive. As for `CCC(=O)C1CC(C(C)C)CC=C1C` (stereo not given), the entry is “inactive”; as for `CC(CC(C)C)=NO`, “inactive”; as for `O=C(O)CCCC(=O)O`, “inactive”.

Regarding `CC1(C)C(=O)N(CO)C(=O)N1CO`, the call was inactive. In the case of `CCCCOC(=O)C(C)CC` (stereo not given), the call was inactive.

As to `CCCC(CC)c1ccccc1` (stereo not given), the result was inactive. In the case of `O=C(Nc1ccccc1)c1cc(Cl)ccc1O` it was “inactive”; in that of `COc1cc(O)c(C(=O)c2ccccc2)cc1S(=O)(=O)O`, “inactive”; in that of `CC(CCC(=O)O)(c1ccc(O)cc1)c1ccc(O)cc1`, “inactive”. As for `CCOc1ccc(NC(N)=O)cc1`, the entry is “inactive”; as for `CCCCCCCCCCCCCc1ccccc1`, “inactive”. In the case of `Fc1ccc(Br)cc1` it was “inactive”; in that of `CCCCCCC=O`, “inactive”.

As to `CC1(C)CCC[C@]2(C)[C@H]3CC(=O)O[C@]3(C)CC[C@@H]12`, the result was inactive. For `Nc1ncnc2nc[nH]c12`, the outcome was inactive. Take `CC(=O)OC1CCCCC1`: the outcome was inactive. Take `CCCCNS(=O)(=O)c1ccc(C)cc1`: the compound was called inactive. Regarding `CCCC/C=C/C=C\C=O`, the outcome was inactive. As for `CCC[Si](OC)(OC)OC`, the entry is “inactive”.

Consider `C/C=C/C=C/CCCCCCCO`, for which the call was inactive. As for `CC1=CCC2CC1C2(C)C` (stereo not given), the entry is “inactive”; as for `CCCc1ccc(O)c(OC)c1`, “inactive”. Turning to `CCCCCCCOC(=O)c1ccc(O)cc1`, the call was inactive. In the case of `CC(=O)OCCc1ccccc1` it was “inactive”.

`CCCCC(C=O)CC` (stereo not given): the compound was called inactive. In the case of `CC1=C(O)C(=O)C(C)O1` (stereo not given) it was “inactive”; in that of `Cc1cccc(C(C)(C)C)c1O`, “inactive”. As for `CCCCCCCC(=O)OCC`, the entry is “inactive”; as for `CC(C)(C)C1CCC(=O)CC1`, “inactive”. In the case of `N#CC1(N)CCCCC1` it was “inactive”.
